ELG1 DNA repair = ELG1-dependent DNA repair inhibition. HEK293T ELG1-luciferase reporter, luminescence, 16 h; DNA damage induced by 5-fluorouridine. Potency, µM (titrated, usually from 46.1 µM), hits mostly inhibitors. actives 2.3% (n = 330,000); further: nearly all actives have a fitted effect of over 55% in size
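Step one: seed 2,000 cells per well. Step two: pin-transfer compound or DMSO alongside 5-fluorouridine. Step three: incubate 16 hr, 37 °C, 5% CO2. Step four: add ONE-Glo, wait 30 min, read luminescence.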
Rab9 promoter act = activators of Rab9 promoter; Huh7 Rab9 promoter-luciferase reporter, luminescence, 24 h; AID 485297; actives 2.8% (n = 320,000); Potency, µM (titrated, usually from 9.22 µM), actives largely listed as activators; further: nearly all actives have a fitted effect of over 60% in size
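Huh7 reporter line, Rab9 promoter upstream of luciferase. Compound exposure 24 h at 37 °C in reduced-serum medium with 10% FBS. Read-out: luminescence.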
SMN2 splice enh = enhancers of SMN2 splice variant expression. AID 1458. actives 2.8% (n = 210,000). Potency, µM (doses to about 46.1 µM), hits mostly activators. HEK293 SMN2-luciferase splicing reporter, luminescence, 30-36 h; further: nearly all actives have a fitted effect of over 55% in size
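HEK293 cells carry an SMN2 […]–luciferase reporter in which exon 7 inclusion puts luciferase in frame. Cells were plated 10-12 h before compound addition, then incubated 30-36 h at 37C. ONE-Glo luminescence was read; sodium butyrate at 4.5 mM final served as control.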
ELG1 genotox = induces genotoxicity in HEK293T cells with luciferase-tagged ELG1. HEK293T ELG1-luciferase reporter, luminescence, 16 h. Potency, µM (series often up to 46 µM), hits mostly activators. actives 1.3% (n = 330,000). AID 504466; further: nearly all actives have a fitted effect of over 60% in size
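After overnight (16 hr) compound treatment at 37 °C, ELG1-luciferase HEK293T cells were lysed with ONE-Glo; luminescence quantified 30 min later at room temperature.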
FLuc counter = firefly luciferase modulation, counter-screen for miR-21 project; purified FLuc, Km substrates, luminescence inhibition; Potency, µM (highest dose often 57.5 µM), usual class: inhibitors; actives 6.9% (n = 360,000); further: nearly all actives have a fitted effect of over 55% in size
Target sequence (P08659 whole entry, looked up): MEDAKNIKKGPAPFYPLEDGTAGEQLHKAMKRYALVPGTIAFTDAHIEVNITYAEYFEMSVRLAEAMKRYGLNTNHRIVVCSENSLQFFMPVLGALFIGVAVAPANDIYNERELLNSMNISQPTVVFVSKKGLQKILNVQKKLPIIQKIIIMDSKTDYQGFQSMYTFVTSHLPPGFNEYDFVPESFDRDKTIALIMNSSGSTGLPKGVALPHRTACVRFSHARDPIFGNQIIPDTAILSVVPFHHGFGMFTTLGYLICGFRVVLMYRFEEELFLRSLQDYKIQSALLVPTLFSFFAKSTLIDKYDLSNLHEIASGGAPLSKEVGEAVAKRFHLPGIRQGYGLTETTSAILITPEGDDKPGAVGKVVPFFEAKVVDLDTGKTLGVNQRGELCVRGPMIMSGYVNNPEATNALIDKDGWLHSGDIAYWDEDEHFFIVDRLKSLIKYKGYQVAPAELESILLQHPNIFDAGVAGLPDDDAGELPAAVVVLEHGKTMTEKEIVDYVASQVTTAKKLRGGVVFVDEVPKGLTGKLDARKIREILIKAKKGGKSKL
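Purified P. pyralis luciferase, 10 nM final, with Km-level 10 uM D-luciferin and 10 uM ATP in 50 mM Tris acetate pH 7.5, 10 mM Mg acetate, 0.01% Tween-20, 0.05% BSA; 6-point qHTS titration about 60 µM downward; luminescence read.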
NPC1 prom act = activators of NPC1 promoter | Potency, µM (series often up to 9.22 µM), actives largely listed as activators | actives 2.4% (n = 320,000) | AID 485313 | Huh7 NPC1 promoter luciferase reporter, 24 h; further: nearly all actives have a fitted effect of over 60% in size
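Huh7 cells stably carrying NPC1 promoter–luciferase, plated in Opti-MEM with 10% FBS for 2 h, were exposed to compound in DMSO for 24 h at 37 °C; luciferase reagent was added for 10 min and luminescence read.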
Numbers stand for hits; - = inactive; ? = inconclusive; . = no result shown; [ ] = dose if it differs, or a comment. An excerpt weighted towards active compounds, which were near 9.3% of everything screened. The call rests on the fitted dose curve; in most records, active means well fitted curve in the direction sought with a large enough effect; inconclusive means small, poorly fitted or top-dose-only effect, or another doubt; inactive means no such curve, though single readings can be large; an effect the other way counts as inactive or inconclusive.

SMILES | ELG1 DNA repair | Rab9 promoter act | SMN2 splice enh | ELG1 genotox | FLuc counter | NPC1 prom act
CC(=O)c1cccc(NC(=O)c2cccc(N3C(=O)c4ccccc4C3=O)c2)c1 | - | - | . | - | - | -
CCOC(=O)NC(=O)CSc1nc(C)cc(C)c1C#N | ? | 1.6µM | - | 5.8µM | ? | 2.5µM
CCn1nc(C(=O)OCC(=O)Nc2nc(-c3ccc(OC)cc3)cs2)c2ccccc2c1=O | ? | ? | 10µM | ? | ? | ?
O=C(Nc1nccs1)c1ccc(-c2ccccc2[N+](=O)[O-])o1 | ? | 2µM | . | ? | 4.3µM | 2.8µM
O=C(CCCCn1c(=O)c2ccccc2n(Cc2ccc(F)cc2Cl)c1=O)NCc1ccco1 | ? | - | - | - | - | -
COC(=O)c1sccc1NC(=O)Nc1cccc(C)c1 | - | - | . | ? | 4.8µM | -
CC(=O)CC(c1ccccc1)S(=O)(=O)c1ccc(C)cc1 (centres undefined) | - | - | - | - | - | -
O=C(c1cc(-c2ccco2)on1)N1CCOCC1 | ? | ? | - | ? | ? | -
O=C(CCC1CCCC1)Nc1cccn(Cc2ccccc2Br)c1=O | - | - | . | - | ? | -
O=C(NCc1ccccc1)C12CC3CC(CC(C3)C1)C2 | - | - | - | - | - | -
O=C1C(=C2SCCCS2)CC/C1=C\c1ccc(F)cc1 | ? | ? | - | ? | 0.067µM | ?
COc1cccc(NC(=O)CCC(=O)Nc2ccc3nc(N4CCOCC4)cc(C)c3c2)c1 | - | 2.5µM | . | - | 6µM | ?
c1nc(NC2CCNCC2)c2cc(-c3ccc4c(c3)OCO4)ccc2n1 | . | . | - | . | . | .
COC(=O)c1ccc2nc(NC(=O)C(C)(C)C)sc2c1 | ? | 0.282µM | - | ? | 0.426µM | ?
COc1ccc(CNc2nc3ccccc3s2)cc1OC | ? | ? | . | ? | 23.9µM | ?
COC(=O)C1=C(CSc2nnnn2C)NC(=O)NC1c1cc(C)ccc1C (centres undefined) | - | - | 25µM | - | - | -
CCOC(=O)C(=O)N/N=C(/c1ccccc1)c1ccc(OC)cc1 | - | - | . | - | - | -
COc1ccc(N2CCN(C(=O)c3ccc(CS(=O)(=O)c4ccc(OC)cc4)o3)CC2)cc1 | ? | - | - | - | - | -
COC(=O)c1cc2c(s1)-c1ccc(OC)cc1CC2 | ? | ? | . | ? | 9.5µM | -
CCCCOc1ccc(C(=O)N/C(=C/C=C/c2ccccc2)C(=O)NC)cc1 | ? | - | - | - | 17µM | -
O=[N+]([O-])c1cc(/C=N/Nc2nc3ccccc3[nH]2)c(O)cc1O | ? | - | - | ? | 24µM | -
COc1cccc(NC(=O)C(=O)c2cn(CC(=O)N3CCCC3)c3ccccc23)c1 | - | - | . | - | 5.36µM | -
O=C(N/N=C/c1ccccc1[N+](=O)[O-])c1ccc2nc[nH]c2c1 | ? | 2.8µM | . | ? | 13µM | ?
COc1ccc(-c2cc(C(=O)c3c(N)n(C)c(=O)n(C)c3=O)c3ccccc3n2)cc1 | ? | ? | . | ? | 0.38µM | ?
Cc1cc(NC(=O)c2cn(C3CCCCC3)c(=O)c3c2c2ccccc2n3C)no1 | ? | - | - | - | - | -
SMILES | ELG1 DNA repair | Rab9 promoter act | SMN2 splice enh | ELG1 genotox | FLuc counter | NPC1 prom act
CCCc1nn(C)c(C(=O)Nc2ccc3ccccc3c2)c1Cl | ? | ? | 14µM | ? | 11µM | ?
CCCOc1ccccc1/C=C1\SC(N2CCCCC2)=NC1=O | - | - | . | - | 12µM | ?
N#C/C(=N\Nc1ccccc1)C(=N)N1CCCCC1 | ? | ? | 11µM | 6.5µM | 5.4µM | 2µM
CSC1=NSC2=NC(=O)/C(=C\c3ccc(OC(=O)c4ccco4)cc3)C(=N)N12 | ? | 1.58µM | . | ? | 19µM | 3.55µM
O=c1c(F)cn(C2CCCO2)c(=O)n1Cc1ccccc1F (centres undefined) | - | - | - | - | - | -
O=C(Nc1ccc(-c2n[nH]c(=S)o2)cc1)c1ccccc1Cl | ? | - | . | - | 11µM | -
O=C1C(c2cc(=O)c3ccccc3[nH]2)=C(O)c2ccccc21 | ? | 2.2µM | 1µM | 8.2µM | 0.76µM | 1.6µM
CCC(=O)Nc1cccc(-c2nnc(SCC(=O)NCc3ccco3)n2C)c1 | - | - | - | - | - | -
